The source of these data is PubChem BioAssay AID720517 (National Center for Advancing Translational Sciences (NCATS), 2013).

Records with an inconclusive call do not appear. Entries that show only a call come without a potency. The source made the active and inactive calls. Calls come from the whole dose curve; as a rule, active = well fitted activation curve with a large enough effect; inconclusive = small, poorly fitted or top-dose-only effect; inactive = flat fitted curve, though single readings scatter.
Potency is the fitted concentration of half-maximal effect.

A short description of the assay: qHTS for Inhibitors of Cell Surface uPA Generation: FP59 Counterscreen for Cherry-picked Compounds. The conditions noted are these: FP59 anthrax toxin cytotoxicity counterscreen, cells; series mostly up to 115 µM. Background: Quantitative high-throughput screening tests each substance at several concentrations.
As for `CC(=O)NC(=S)Nc1ccc([N+](=O)[O-])cc1C`, the Potency entry is “inactive”. `Cc1ccc(NC(=O)c2ccc(=O)[nH]n2)cc1S(=O)(=O)Nc1ccccc1Cl`: the Potency result is “inactive”. For `COc1ccc2nc(SC(C)C(=O)NC3(C#N)CCCCC3)[nH]c2c1` (stereo not given), the Potency result was “inactive”.

On to `CCOc1ccc(NS(=O)(=O)c2coc(C(N)=O)c2)cc1`, for which the Potency result is “inactive”. For `Cc1ccc2oc(C(=O)N(Cc3ccc(N(C)C)cc3)C3CCS(=O)(=O)C3)c(C)c2c1` (stereo not given), the Potency result is “inactive”. Take `Cc1ccnc(NS(=O)(=O)c2ccc(NC(=O)C3C4C=CC(C4)C3C(=O)O)cc2)n1` (stereo not given): the Potency result is “inactive”. For `Cc1cc(C)cc(NC(=O)Cc2ccc(NC3=NC4CS(=O)(=O)CC4S3)cc2)c1` (stereo not given), the Potency result is “inactive”.

Regarding `Cc1ccc(/C=N/NC(=O)c2ccc3nc[nH]c3c2)s1`, the Potency result is “inactive”.

`CCC(C(=O)NCc1ccc(C)cc1)c1ccccc1` (stereo not given): the Potency entry is “inactive”. Take `O=C(CCCC(=O)N1CCN(c2ccccc2F)CC1)c1ccccc1`: the Potency result was “inactive”.

Consider `CCN(C(=O)c1c(C)noc1C)c1c(N)n(Cc2ccccc2)c(=O)[nH]c1=O`, for which the Potency result was “inactive”. On to `Cc1ccc(-c2cc(C(=O)NCC3CCCO3)no2)cc1` (stereo not given), for which the Potency entry is “inactive”. For the compound `Cc1nc(NC2CCCCC2)c2nnn(Cc3ccccc3Cl)c2n1`, the Potency result was “inactive”.

In the case of `Cc1cc(C)c(S(=O)(=O)N2CCCOC2CNC(=O)C(=O)NCc2cccs2)c(C)c1` (stereo not given), the Potency entry was “inactive”.

With `COc1ccc(S(=O)(=O)c2c(O)c3ccc(C(=O)Nc4ccccc4)cc3[nH]c2=O)cc1`, the Potency result is “inactive”.

As for `C[C@@H](NC(=O)c1nc[nH]c1C(=O)NCc1ccc(CNC(=O)OC(C)(C)C)cc1)c1ccccc1`, the Potency was 58.5 µM (active). Take `COc1ccc(-n2nc(C(=O)Nc3cc(OC)c(OC)c(OC)c3)c3ccccc3c2=O)c(OC)c1`: the Potency result is “inactive”. Consider `O=C(CCN1CCN(c2ccccc2F)CC1)Nc1ccc(F)cc1`, for which the Potency result was “inactive”. With `CCCCNC(=O)c1cc2c(-c3ccc(Cl)cc3)nn(C)c2s1`, the Potency result is “inactive”.

Regarding `O=C(COC(=O)C1CC2C=CC1C2)NCc1ccccc1Cl` (stereo not given), the Potency entry is “inactive”.

In the case of `N#CCC(=O)N/N=C/c1ccc(OCC(=O)Nc2ccc(F)cc2)cc1`, the Potency entry is “inactive”. For `O=c1ccc(S(=O)(=O)N2CCCC2)c[nH]1`, the Potency result was “inactive”.

Consider `O=C(COC(=O)c1cccc([N+](=O)[O-])c1)NNC(=O)c1cccs1`, for which the Potency result was “inactive”. With `N#C/C(N=Nc1ccccc1O)=N\Nc1ccccc1O`, the Potency entry was “inactive”. Then `CCOC(=O)CN1C(=O)N[C@@H](c2ccccc2)C(C(C)=O)=C1C`, with “inactive”; and `COc1ccccc1NC(=O)COc1ccc(C(=O)NCc2ccccc2)cc1OC`, with “inactive”; and `CC(C)(C)n1ncc2c(=O)n(Cc3ccc(Cl)cc3)cnc21`, with “inactive”. Regarding `CC(=O)c1ccc(OCCCCOc2ccc(C(C)=O)cc2)cc1`, the Potency entry is “inactive”. Turning to `CC1CCCCN1C(=O)CSc1nc2ncccc2[nH]1` (stereo not given), the Potency result was “inactive”. As for `COc1cccc(C(=O)Cn2c(NCCCO)nc3ccccc32)c1`, the Potency entry was “inactive”.

Turning to `COc1ccc(C2C(C(=O)c3ccc(C)o3)=C(O)C(=O)N2CC2CCCO2)cc1OC` (stereo not given), the Potency entry was “inactive”. `NC(=O)c1ccccc1NC(=O)CC12CC3CC(CC(C3)C1)C2`: the Potency entry is “inactive”. On to `CCOc1ccc(C2(C)CC(=O)N(C)C2=O)cc1` (stereo not given), for which the Potency result is “inactive”.

As for `O=C(CN1C(=O)CSCC1=O)NCc1ccc(F)cc1`, the Potency entry is “inactive”.

Consider `C[n+]1c2cc(N)ccc2cc2ccc(N)cc21`, for which the Potency entry is “inactive”.

`COc1ccc(C(CNC(=O)C(C)Oc2ccc(Br)cc2)N2CCCC2)cc1` (stereo not given): the Potency entry was “inactive”. Then `Cc1cccc(C)c1NC(=O)c1c(O)c2ccccc2[nH]c1=O`, with “inactive”; and `CCNC(=S)NNC(=O)c1ccncc1`, with “inactive”; and `C=C(C)C(=O)O[C@H]1C/C(C)=C\C(=O)/C=C(\C)[C@H](O)[C@@H]2OC(=O)C(=C)[C@@H]21`, with “inactive”. Turning to `CC(=O)c1c(C)n(-c2ccccc2Br)c2ccc(O)cc12`, the Potency result is “inactive”.
